Read-out in test [1]: Tumor necrosis factor receptor superfamily member 6 (Homo sapiens) (UniProt P25445)
Description: LTEA_HepaRG_FAS: Life Technologies and Expression Analysis (LTEA) Assay for Fas cell surface death receptor (FAS) using HepaRG (AID 2283447). The note with it: mRNA level, 48 h; actives raise or lower the signal. In a few lines: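 Differentiated HepaRG cells in serum-free induction medium were exposed 48 h to 8 half-log concentrations up to 100 uM in 0.5% DMSO, in duplicate. FAS mRNA was measured by qRT-PCR normalised to ACTB, GAPDH and POLR2A; bidirectional fit versus DMSO.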

Read-out in test [2]: Fatty acid synthase (Homo sapiens) (UniProt P49327)
Description: LTEA_HepaRG_FASN: Life Technologies and Expression Analysis (LTEA) Assay for Fatty Acid Synthase (FASN) using HepaRG (AID 2283448). The note with it: mRNA level, 48 h; actives raise or lower the signal. In a few lines:
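Differentiated human HepaRG cells were exposed for 48 h in serum-free induction medium to eight half-log concentrations up to 100 uM in 0.5% DMSO, in duplicate. FASN mRNA was quantified by TaqMan qRT-PCR, normalized to ACTB/GAPDH/POLR2A, and fitted bidirectionally against DMSO.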

Read-out in test [3]: Cyclin D2 (CCND2), CCND2 (gene 894)
Description: LTEA_HepaRG_CCND2: Life Technologies and Expression Analysis (LTEA) Assay for Cyclin D2 (CCND2) using HepaRG (AID 2283449).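 Also: CCND2 transcript measured by TaqMan qRT-PCR and normalised to three housekeeping genes.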 The note with it: mRNA level, 48 h; actives raise or lower the signal. In a few lines:
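Chemicals in 0.5% DMSO, eight half-log concentrations from 100 uM top, were applied in duplicate for 48 h to human HepaRG cells in serum-free induction medium. CCND2 mRNA by TaqMan qRT-PCR, normalised to ACTB/GAPDH/POLR2A; bidirectional fit versus DMSO.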

Read-out in test [4]: Cyclin Dependent Kinase Inhibitor 1A (CDKN1A), CDKN1A (gene 1026)
Description: LTEA_HepaRG_CDKN1A: Life Technologies and Expression Analysis (LTEA) Assay for Cyclin Dependent Kinase Inhibitor 1A (CDKN1A) using HepaRG (AID 2283450). The note with it: mRNA level, 48 h; actives raise or lower the signal. The gist of the method: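 HepaRG, 48 h dosing, 8-pt half-log series from 100 uM top, 0.5% DMSO vehicle, duplicates. Readout: TaqMan qRT-PCR of CDKN1A transcript, housekeeping-normalized (ACTB, GAPDH, POLR2A). Up/down curve fit relative to DMSO.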

Read-out in test [5]: Cyclin D1 (CCND1), CCND1 (gene 595)
Description: LTEA_HepaRG_CCND1: Life Technologies and Expression Analysis (LTEA) Assay for Cyclin D1 (CCND1) using HepaRG (AID 2283451). The note with it: mRNA level, 48 h; actives raise or lower the signal. In a few lines:
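qRT-PCR (Fluidigm 96.96 array) read-out of transcript level, housekeeping-normalized (ACTB/GAPDH/POLR2A). HepaRG cells, 48 h chemical exposure, 8-point half-log series from 100 uM, 0.5% DMSO vehicle; gain or loss relative to DMSO baseline.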

Read-out in test [6]: catalase (CAT), CAT (gene 847)
Description: LTEA_HepaRG_CAT: Life Technologies and Expression Analysis (LTEA) Assay for catalase (CAT) using HepaRG (AID 2283452). The note with it: mRNA level, 48 h; actives raise or lower the signal. In a few lines:
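HepaRG cells in serum-free induction medium, 0.5% DMSO vehicle, exposed 48 h in duplicate over 8 half-log concentrations from 100 uM. CAT mRNA measured by qRT-PCR, normalized to ACTB, GAPDH, POLR2A; bidirectional fit versus DMSO.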

Read-out in test [7]: flavin-containing dimethylaniline monooxygenases 3 (FMO3), FMO3 (gene 2328)
The experiment in a line: LTEA_HepaRG_FMO3: Life Technologies and Expression Analysis (LTEA) Assay for flavin-containing dimethylaniline monooxygenases 3 (FMO3) using HepaRG (AID 2283453). The note with it: mRNA level, 48 h; actives raise or lower the signal. In a few lines: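 HepaRG, 48 h exposure, 8-pt half-log series from 100 uM, 0.5% DMSO vehicle, duplicates; FMO3 transcript by Fluidigm TaqMan qRT-PCR, housekeeping-normalized; gain/loss fit vs DMSO.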

Read-out in test [8]: Cytochrome P450 (CYP1A1), CYP1A1 (gene 1543)
Description: LTEA_HepaRG_CYP1A1: Life Technologies and Expression Analysis (LTEA) Assay for Cytochrome P450 (CYP1A1) using HepaRG (AID 2283454). The note with it: mRNA level, 48 h; actives raise or lower the signal. The gist of the method: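 qRT-PCR read-out: CYP1A1 transcript normalized to three housekeeping genes, fitted bidirectionally against 0.5% DMSO vehicle baseline. Human HepaRG cells, 48 h chemical exposure, 8-point half-log series topping at 100 uM.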

Read-out in test [9]: CFLAR gene, CFLAR (gene 8837)
The experiment in a line: LTEA_HepaRG_CFLAR: Life Technologies and Expression Analysis (LTEA) Assay for CFLAR gene using HepaRG (AID 2283455). The note with it: mRNA level, 48 h; actives raise or lower the signal. The gist of the method:
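Differentiated HepaRG cells in serum-free induction medium were exposed 48 h in duplicate to eight half-log concentrations up to 100 uM in 0.5% DMSO; mRNA measured by TaqMan qRT-PCR, normalized to ACTB, GAPDH, POLR2A; bidirectional fitting versus DMSO.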

Read-out in test [10]: Forkhead box O1 (FOXO1), FOXO1 (gene 2308)
The experiment in a line: LTEA_HepaRG_FOXO1: Life Technologies and Expression Analysis (LTEA) Assay for Forkhead box O1 (FOXO1) using HepaRG (AID 2283456). The note with it: mRNA level, 48 h; actives raise or lower the signal. The gist of the method:
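Differentiated HepaRG cells, in serum-free induction medium with 0.5% DMSO, exposed 48 h in duplicate to 8-point half-log series from 100 uM. FOXO1 mRNA measured by TaqMan qRT-PCR, normalized to ACTB, GAPDH, POLR2A; bidirectional fit versus DMSO.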

A short description of test [11]: CEETOX_H295R_11DCORT: CeeTox H295R High-throughput Steroidogenesis Assay for 11-Deoxycortisol (11DCORT) (AID 2283432). The note with it: actives raise or lower the signal. The gist of the method: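 H295R cells prestimulated 48 h with 10 uM forskolin, then exposed 48 h to chemical in 0.1% DMSO. 11-Deoxycortisol in medium quantified by HPLC-MS/MS after MTBE extraction; bidirectional fit versus DMSO. MTT viability read in same wells.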

Test [12] can be described thus: CEETOX_H295R_OHPREG: CeeTox H295R High-throughput Steroidogenesis Assay for OH-Pregnenolone (OHPREG) (AID 2283434). The note with it: actives raise or lower the signal. In a few lines:
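H295R cells pre-stimulated 48 h with 10 uM forskolin, then exposed 48 h to chemical in 0.1% DMSO. 17alpha-hydroxypregnenolone in medium quantified by MTBE extraction and HPLC-MS/MS; bidirectional fit versus DMSO, viability checked by MTT.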

Test [13] in a line: CEETOX_H295R_CORTIC: CeeTox H295R High-throughput Steroidogenesis Assay for Corticosterone (CORTIC) (AID 2283437).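 Also: corticosterone secreted into medium quantified by mass spectrometry.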 The note with it: actives raise or lower the signal. The gist of the method: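 H295R adrenal cells prestimulated 48 hours with 10 uM forskolin, then exposed 48 hours to chemical in 0.1% DMSO. Corticosterone in medium measured by HPLC-MS/MS after MTBE extraction; MTT viability in the same wells; bidirectional fit versus DMSO.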

Test [14] is described as follows: CEETOX_H295R_CORTISOL: CeeTox H295R High-throughput Steroidogenesis Assay for Cortisol (AID 2283438).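 Also: cortisol secreted into medium quantified by LC-MS/MS.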 The note with it: actives raise or lower the signal. In a few lines: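 H295R human adrenal cells were prestimulated 48 h with 10 uM forskolin, then exposed 48 h to test chemical (0.1% DMSO final). Medium cortisol was quantified by HPLC-MS/MS after MTBE extraction; bidirectional fitting relative to DMSO baseline.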

A short description of test [15]: CEETOX_H295R_DOC: CeeTox H295R High-throughput Steroidogenesis Assay for DOC (AID 2283439). The note with it: actives raise or lower the signal. In a few lines: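 H295R adrenal cells prestimulated 48 h with 10 uM forskolin, then exposed 48 h to test chemical (0.1% DMSO final). Medium 11-deoxycorticosterone extracted with MTBE, quantified by HPLC-MS/MS; bidirectional fit versus DMSO baseline; MTT viability in same wells.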

The nature of test [16]: CEETOX_H295R_ESTRADIOL: CeeTox H295R High-throughput Steroidogenesis Assay for Estradiol (AID 2283440).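 Also: estradiol secreted into medium quantified by LC-MS/MS after dansyl derivatisation.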 The note with it: actives raise or lower the signal. In a few lines: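 H295R, 48 h forskolin (10 uM) prestim → 48 h compound, 0.1% DMSO final. Estradiol in medium: MTBE extraction, dansyl chloride derivatization, LC-MS/MS. Fit bidirectional vs DMSO baseline; MTT viability in same wells.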

Test [17] can be described thus: CEETOX_H295R_ESTRONE: CeeTox H295R High-throughput Steroidogenesis Assay for Estrone (AID 2283441).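 Also: estrone secreted into medium measured by LC-MS/MS after dansyl derivatization.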 The note with it: actives raise or lower the signal. The gist of the method:
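H295R cells; 48 h forskolin (10 uM) prestimulation; 48 h compound exposure, 0.1% DMSO final. Medium estrone: MTBE extraction, dansyl derivatization, HPLC-MS/MS. Bidirectional fit vs DMSO.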

Test [18] can be described thus: CEETOX_H295R_PROG: CeeTox H295R High-throughput Steroidogenesis Assay for Progesterone (PROG) (AID 2283442). The note with it: actives raise or lower the signal. In a few lines: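 Progesterone read-out: HPLC-MS/MS on MTBE extracts of conditioned medium after 48 h chemical exposure of forskolin-primed (10 uM, 48 h) H295R cells. Gain or loss of signal was fitted relative to DMSO baseline.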

The source made the active and inactive calls. The calls were made as follows: active = hit-call score of the fitted dose curve at least 0.9, where 1 is the maximum; inactive = score below 0.9.

Sequence of Fatty acid synthase (Homo sapiens) (P49327 whole entry, looked up): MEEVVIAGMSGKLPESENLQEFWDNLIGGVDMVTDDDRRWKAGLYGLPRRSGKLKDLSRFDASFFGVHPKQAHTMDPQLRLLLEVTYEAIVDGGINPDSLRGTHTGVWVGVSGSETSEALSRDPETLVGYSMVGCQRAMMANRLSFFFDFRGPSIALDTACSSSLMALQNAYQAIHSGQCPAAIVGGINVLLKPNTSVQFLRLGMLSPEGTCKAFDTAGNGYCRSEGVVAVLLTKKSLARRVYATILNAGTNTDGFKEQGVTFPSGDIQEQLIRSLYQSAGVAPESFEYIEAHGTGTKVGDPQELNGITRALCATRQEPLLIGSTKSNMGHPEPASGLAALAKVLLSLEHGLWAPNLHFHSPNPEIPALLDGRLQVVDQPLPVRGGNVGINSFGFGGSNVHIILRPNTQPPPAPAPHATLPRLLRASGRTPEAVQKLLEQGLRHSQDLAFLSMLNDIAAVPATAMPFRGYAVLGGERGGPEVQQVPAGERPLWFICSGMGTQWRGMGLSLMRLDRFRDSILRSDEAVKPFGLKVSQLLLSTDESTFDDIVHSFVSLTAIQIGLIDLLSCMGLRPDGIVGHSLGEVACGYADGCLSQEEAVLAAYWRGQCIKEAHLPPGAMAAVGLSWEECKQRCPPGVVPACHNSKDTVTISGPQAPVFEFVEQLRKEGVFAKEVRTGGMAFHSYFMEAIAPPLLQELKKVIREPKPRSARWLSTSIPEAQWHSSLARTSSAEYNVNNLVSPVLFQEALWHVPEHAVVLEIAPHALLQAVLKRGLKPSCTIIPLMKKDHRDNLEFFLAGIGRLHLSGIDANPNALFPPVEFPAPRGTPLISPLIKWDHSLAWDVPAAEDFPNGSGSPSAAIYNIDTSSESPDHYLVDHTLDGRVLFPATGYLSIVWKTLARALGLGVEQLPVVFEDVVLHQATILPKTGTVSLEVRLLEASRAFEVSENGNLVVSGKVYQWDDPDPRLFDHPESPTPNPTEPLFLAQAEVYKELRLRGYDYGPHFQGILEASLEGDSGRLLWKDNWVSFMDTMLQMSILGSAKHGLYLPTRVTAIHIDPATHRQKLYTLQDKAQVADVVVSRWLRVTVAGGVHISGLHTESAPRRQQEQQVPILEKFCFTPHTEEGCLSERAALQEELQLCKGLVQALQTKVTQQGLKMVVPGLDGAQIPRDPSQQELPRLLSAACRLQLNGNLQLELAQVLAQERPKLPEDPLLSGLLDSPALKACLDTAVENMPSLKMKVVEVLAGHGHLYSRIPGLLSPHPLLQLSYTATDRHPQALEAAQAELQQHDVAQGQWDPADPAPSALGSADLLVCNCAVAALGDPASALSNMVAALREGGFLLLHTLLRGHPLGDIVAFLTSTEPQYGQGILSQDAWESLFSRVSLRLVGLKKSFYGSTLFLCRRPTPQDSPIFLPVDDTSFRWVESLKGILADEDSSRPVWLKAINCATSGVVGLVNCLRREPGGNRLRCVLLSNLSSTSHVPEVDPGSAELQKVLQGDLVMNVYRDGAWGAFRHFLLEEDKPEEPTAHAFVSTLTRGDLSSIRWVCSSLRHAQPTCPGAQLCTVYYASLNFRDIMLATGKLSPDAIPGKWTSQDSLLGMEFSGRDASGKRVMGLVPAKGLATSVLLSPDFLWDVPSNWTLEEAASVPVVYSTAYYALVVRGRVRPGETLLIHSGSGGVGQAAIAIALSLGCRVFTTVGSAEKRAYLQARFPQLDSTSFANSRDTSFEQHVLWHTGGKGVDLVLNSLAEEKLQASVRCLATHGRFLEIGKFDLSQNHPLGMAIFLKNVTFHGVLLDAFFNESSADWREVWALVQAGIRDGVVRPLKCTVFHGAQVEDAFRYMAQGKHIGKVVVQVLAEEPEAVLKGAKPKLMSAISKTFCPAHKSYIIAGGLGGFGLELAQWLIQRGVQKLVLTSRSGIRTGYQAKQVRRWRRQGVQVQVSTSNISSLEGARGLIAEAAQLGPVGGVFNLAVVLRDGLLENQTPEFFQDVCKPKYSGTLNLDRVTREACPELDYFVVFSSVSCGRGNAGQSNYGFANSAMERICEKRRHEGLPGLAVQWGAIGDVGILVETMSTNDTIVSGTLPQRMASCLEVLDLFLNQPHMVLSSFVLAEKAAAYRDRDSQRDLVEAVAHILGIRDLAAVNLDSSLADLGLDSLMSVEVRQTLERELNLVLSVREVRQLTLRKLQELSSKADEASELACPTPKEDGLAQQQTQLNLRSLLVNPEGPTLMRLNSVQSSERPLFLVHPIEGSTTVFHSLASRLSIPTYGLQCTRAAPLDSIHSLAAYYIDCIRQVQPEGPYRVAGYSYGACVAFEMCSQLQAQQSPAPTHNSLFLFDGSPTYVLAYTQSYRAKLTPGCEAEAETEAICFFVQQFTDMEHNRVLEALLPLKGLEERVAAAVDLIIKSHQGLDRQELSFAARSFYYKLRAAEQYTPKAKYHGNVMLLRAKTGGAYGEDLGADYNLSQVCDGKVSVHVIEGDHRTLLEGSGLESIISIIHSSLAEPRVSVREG

For the compound `CCCC(CCC)C(=O)O`, the result in test [1], in [2], in test [3], in test [4], in test [5] and in test [6] was inactive. The compound was called inactive in test [7], in [9] and in test [10]. Moreover, in test [8], the concentration at half-maximal activity (AC50) (commonly the midpoint of the concentration-response curve, whichever way the signal moves) was 64.3 µM (active).

`CCCCCCOC(=O)CC(CC(=O)OCCCCCC)(OC(=O)CCC)C(=O)OCCCCCC`: the result in test [1], in test [2], in [3], in [4], in test [5] and in test [6] was inactive. The compound was classed as inactive in test [7], in [8], in test [9] and in test [10].

For `CCCOc1ccc(S(=O)(=O)N2CCN(CC)CC2)cc1-c1nc2c(CC)n(Cc3ccccn3)nc2c(=O)[nH]1`, the compound was classed as inactive in test [11], in [12], in [13], in [14], in [15] and in test [16]. In addition, the call in test [17], in [18], in test [1], in test [3], in test [4] and in test [5] was inactive. Also, the compound was classed as inactive in test [6], in test [7], in [9] and in test [10]. For the same compound, the AC50 in test [2] is 50 µM (active); in [8], 59.8 µM (active).

Consider `OCCOCCOCCO`, for which the compound was classed as inactive in test [1], in test [2], in [3], in test [4], in [5] and in test [6]. Also, the compound was classed as inactive in test [7], in test [9] and in test [10]. The AC50 in [8] was 84.1 µM (active).
